Data as given in the supplement of paper PMC10338343.
± gives the standard deviation. Whole data set: some 5,500 sequences, median “pre-steady-state target cleavage rate” near 0.1, cut for the highest 2% near 0.64. This is one part of a sample in which the highest values are shown more often than they occur.

The sequences below were run on MIWI (PIWIL1) piRISC loaded with piRNA #2 (30 nt) (assay: pre-steady-state target cleavage rate (min^-1); MIWI and MILI are mouse PIWI proteins and EfPiwi is from a freshwater sponge; tags in brackets are library labels; higher = faster piRNA-guided slicing of the target). Conditions: guide: piRNA #2 5'p-UUAGGUAACCCAGUAGAUCCAGAGGAAUUC; auxiliary factor: 500 nM mouse GTSF1.
Protocol: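 Cleave-'n-Seq: a library of target RNAs (target site embedded in constant flanks, ACAGCATTCCGCGTTAGTGATATCCG... 5' flank; DNA-blocked outside the site) at 0.1 nM was incubated with 1 nM active mouse MILI or MIWI piRISC (synthetic 5'-monophosphorylated piRNA guide) with or without 500 nM mouse GTSF1 at 33 °C for 1 min to 16 h. Uncleaved targets were sequenced and normalised to non-target controls, and the pooled three trials were fitted to a burst-and-steady-state model to give the pre-steady-state cleavage rate (min^-1; k3 is constrained to at most 1e-4). Sequence is the target site only; target names encode pairing extent (gX:gY) and contiguous / 1-mismatch / 2-mismatch / bulge geometry. Fits with R² ≤ 0 are excluded.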

Row | Sequence | pre-steady-state target cleavage rate
1 | CUUUUCCUCUGAUCUACUGGGUUACCUAA | 0.304 ± 0.036
2 | CAAUUCCUCUGGAUAUACUGGGUUACCUAA | 0.724 ± 0.043
3 | GAAUUCCUCUGAGAUCUACUGGGUUACCUAA | 0.381 ± 0.046
4 | CAAUUCCUCUGGUUCUACUGGGUUACCUUA | 0.475 ± 0.066
5 | CUUAACCUGCUGGAUCUACUGGGUUACCUAA | 0.356 ± 0.036
6 | GAAUUCCUCUGGAUCUACUGGGUUACCAUA | 0.364 ± 0.05
7 | CUUUUCCUCUCGAUCUACUGGGUUACCAAA | 0.64 ± 0.048
8 | CUUAACCACUGGAACUACUGGGUUACCUAA | 0.292 ± 0.025
9 | CUUAUCCUCUGGAUCUUCUGGGUUACCUUA | 0.289 ± 0.053
10 | CUUAACCUCUGGAUCUACAGGGUUAGCUAA | 0.0376 ± 0.0069
11 | CUUUACCUCUGGAUCUACUCGGUUACCUAA | 0.0688 ± 0.0087
12 | CAAUUCCACUGGAACUACUGGGUUACCUAA | 0.408 ± 0.042
13 | CAAUUCCUCUGAGAUCUACUGGGUUACCUAA | 0.545 ± 0.057
14 | CUUAUCCUCUCGAUCUACUGGGUUACGUAA | 0.728 ± 0.046
15 | GAAUUCCUCUGGAUCUACUGGCUAACCUAA | 0.0225 ± 0.0083
16 | CUAAUCCUCUGGUUCUACUGGGUUACCUAA | 0.755 ± 0.048
17 | CUAUUCCUCUGGAUCUACUGGGUUACCAUAA | 0.553 ± 0.069
18 | CUUAUCCUCUGGAUCUACUGAGUUACCUAA | 0.779 ± 0.05
19 | CUAUUCCACUGGAUCUACUGGGUUUCCUAA | 0.448 ± 0.066
20 | CUUUACCUCUCGAUCUACUGGGUUACCUAA | 0.47 ± 0.033
21 | CUAUUCCUCUGGAUCUACUGGGUAACCUAA | 0.231 ± 0.042
22 | CUUAACCUCUCGUUCUACUGGGUUACCUAA | 0.401 ± 0.044
23 | CUUAUCCUCUGGAUCUUCUGGGUUACGUAA | 0.45 ± 0.055
24 | CUUUUCCUCUGGAUCUACUGGGUUACCAAA | 0.477 ± 0.052
25 | CUAUUCCUCUGGAUCUACUGCGUUACCUAA | 0.521 ± 0.065

Row | Sequence | pre-steady-state target cleavage rate
26 | CUUAUCCUCUGGAUCUACUCCGUUACCUAA | 0.021 ± 0.009
27 | CUUAACCUCUGGAUCUACUGAGUUACCUAA | 0.646 ± 0.047
28 | CUUUUCCUCUGGACCUACUGGGUUACCUAA | 0.157 ± 0.02
29 | CUUAUCCUGACGAUCUACUGGGUUACCUAA | 0.0767 ± 0.014
30 | CUUAAGGACUGGAUCUACUGGGUUAACUAA | 0.116 ± 0.042
31 | CAAUUCCUCAGGUUCUACUGGGUUACCUAA | 0.709 ± 0.054
32 | CAAUUCCACUGGUUCUACUGGGUUACCUAA | 0.593 ± 0.041
33 | CUUAAGGAGUGGAUCUACUGGGUUGCCUAA | 0.0417 ± 0.011
34 | CUUAAGGACAGCAUCUACUGGGUUACCUAA | 0.00648 ± 0.0035
35 | CUUAUCCUGUGGAUCUACUGGGUUACCAAA | 0.166 ± 0.038
36 | GAAUUCCUCUGGAUACUACUGGGUUACCUAA | 0.373 ± 0.056
37 | CUUUUCCACUCGAUCUACUGGGUUACCUAA | 0.547 ± 0.033
38 | CUUAACCUCUGGAUCUACUCGGUUACCUUA | 0.052 ± 0.011
39 | GAAUUCCUCAGGAUCUACUGGGUUACGUAA | 0.738 ± 0.062
40 | CUUAAGGUCUGGAUCUACUGGGUUAGCCUAA | 0.185 ± 0.025
41 | GAAUUCCUCUCCUUCUACUGGGUUACCUAA | 0.781 ± 0.06
42 | CUAUUCCUCUGCAUCUACUGCGUUACCUAA | 0.654 ± 0.047
43 | GAAUUCCUCUAGAUCUACUGGGUUACCUAA | 0.731 ± 0.05
44 | GAAUACCUCUGGUUCUACUGGGUUACCUAA | 0.59 ± 0.052
45 | CAUUUCCUCAGGAUCUACUGGGUUACCUAA | 0.701 ± 0.054
46 | CUUUUCCUCACGAUCUACUGGGUUACCUAA | 0.635 ± 0.051
47 | GAAUUCCUCAGGAUCUACUGGGUUACCUAA | 0.483 ± 0.048
48 | GAAUUCCUCUGGAUCUACUCGCUUACCUAA | 0.00392 ± 0.0028
49 | CUUAAGGGCUGGAUCUACUGGGUUACCUAA | 0.159 ± 0.037
50 | CUUAAGGACAGGAUCUACUGCGUUACCUAA | 0.0331 ± 0.017

Row | Sequence | pre-steady-state target cleavage rate
51 | CUUAACCUCUGGAUCUUCAGGGUUACCUAA | 0.112 ± 0.014
52 | CAAUACCUCAGGAUCUACUGGGUUACCUAA | 0.656 ± 0.061
53 | GAAUUCCUCUCGAUCUACUGGGUUACCUUA | 0.629 ± 0.069
54 | CUUAUCCUCUCGAUCUACUGGGUUACCUAA | 0.561 ± 0.04
55 | CUUAAGGUCUGGAUGUACUGGCUUACCUAA | 0.0442 ± 0.028
56 | CUUAACCUCUGGAUAUACUGGGUUACCUAA | 0.552 ± 0.042
57 | CAAUACCUCUCGAUCUACUGGGUUACCUAA | 0.625 ± 0.056
58 | CUUAAGGAGUGGAUCUACUGGGUUACCAUA | 0.0428 ± 0.015
59 | GAAUUCCUCUGGAUCUACUGGUGUUACCUAA | 0.0068 ± 0.0031
60 | CAAUUCCUCUGGAUCCUACUGGGUUACCUAA | 0.29 ± 0.055
61 | CUUUUCCUCUCGAUCUACUGCGUUACCUAA | 0.845 ± 0.072
62 | CUUAACCACUGGAUCUACUCGGUUACCUAA | 0.0483 ± 0.01
63 | GAUUUCCUCUGGUUCUACUGGGUUACCUAA | 0.524 ± 0.046
64 | CAAUUCCUCUGGUUCUACUGGGUUUCCUAA | 0.951 ± 0.36
65 | CUAUUCCUCUGGAUAUACUGGGUUACCUAA | 0.772 ± 0.057
66 | CAAUUCCUCUCCUUCUACUGGGUUACCUAA | 0.613 ± 0.058
67 | CUAUUCCUCUGCAUCUUCUGGGUUACCUAA | 0.316 ± 0.028
68 | CUUAAGCUCUGGAUCUACUGGGUUACCUCAA | 0.0988 ± 0.015
69 | CUUAACCUCUGGAUCUACUGGGUUACCGUAA | 0.155 ± 0.019
70 | CUAUUCCUCACCAUCUACUGGGUUACCUAA | 0.384 ± 0.049
71 | CUUAUCCUCUGGAUCUACUGGGAUACCUAA | 0.302 ± 0.039
72 | GAAUUCCUCUCGAUCUACUGCGUUACCUAA | 0.691 ± 0.063
73 | CAAUUCCUCUCGAUCUACUGGGUUACGUAA | 0.885 ± 0.061
74 | CUUAUGCUCUGGAUCUACUGGGUUACCUAA | 0.124 ± 0.02
